# Assay outcomes deposited in PubChem BioAssay by National Center for Advancing Translational Sciences (NCATS).
# BLM helicase inh: Bloom syndrome helicase (human) inhibition. P54132. recombinant BLM DNA unwinding, fluorescence dequenching. AID 2528. actives 0.2% (n = 350,000). Potency, µM (series often up to 56.1 µM), for inactives: at the highest dose activity change, negative = inhibition, hits mostly inhibitors;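 also: plate controls were vehicle for no effect and no enzyme for full effect; nearly all actives have a fitted effect of over 35% in size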
# L3MBTL1 inh: blocks human L3MBTL1; Q9Y468; AlphaScreen L3MBTL1–H3K9me1 peptide binding; Potency, µM (doses to about 57.1 µM), without a hit: at the highest dose activity, negative = inhibition, usual class: inhibitors; actives 0.66% (n = 230,000); AID 485360; also: nearly all actives have a fitted effect of over 60% in size
#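 L3MBTL1 50 nM + b-AHA-H3(1-15)K9me1 75 nM, 30 min RT; compound added, 30 min RT; streptavidin donor/Ni-chelate acceptor beads 10 ug/mL each final, 30 min RT dark; AlphaScreen read.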
# APE1 inh: inhibitors of human APE1 endonuclease; P27695; recombinant APE1, TAMRA/BHQ-2 abasic DNA cleavage fluorescence; Potency, µM (highest dose often 65.8 µM), for inactives: top-dose activity change, negative = inhibition, most hits filed as inhibitors; actives 0.35% (n = 350,000);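 also: plate controls were vehicle for no effect and reference inhibitor for full effect; nearly all actives have a fitted effect of over 55% in size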
# Target sequence (P27695 whole entry, looked up): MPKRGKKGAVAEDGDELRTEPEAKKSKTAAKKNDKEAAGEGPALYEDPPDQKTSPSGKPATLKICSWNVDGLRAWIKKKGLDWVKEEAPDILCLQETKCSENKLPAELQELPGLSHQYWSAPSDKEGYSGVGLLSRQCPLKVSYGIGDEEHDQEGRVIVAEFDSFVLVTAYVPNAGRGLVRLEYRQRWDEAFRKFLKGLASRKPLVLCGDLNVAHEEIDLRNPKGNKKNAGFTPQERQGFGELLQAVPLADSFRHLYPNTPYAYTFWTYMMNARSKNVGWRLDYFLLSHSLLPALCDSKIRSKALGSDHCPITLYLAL
#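 Incision of a quenched TAMRA/BHQ-2 THF abasic-site duplex (50 nM) by 0.75 nM APE1, after 15 min compound preincubation, measured as fluorescence increase over three 60 s reads. Values normalized to buffer, DMSO and NSC13755 control wells.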
# KAT2A inh: blocks human GCN5L2 histone acetyltransferase | Q92830 | GCN5L2 HAT assay, ThioGlo1 CoA-SH fluorescence | Potency, µM (highest dose often 58.9 µM), without a hit: top-dose activity change, negative = inhibition, usual class: inhibitors | actives 0.21% (n = 390,000)
#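 Enzyme at 20nM final was mixed with library compounds for 15 min at room temperature. Peptide H3(1-25) at 75uM, acetyl-CoA at 70uM and ThioGlo1 at 50uM were then added. Plates were read immediately and after 20 min (Ex340nm/Em540nm).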
# RECQ1 inh-1: inhibitors of human RECQ1 DNA helicase | AID 2549 | actives 0.54% (n = 240,000) | Potency, µM (doses to about 57.3 µM), for the others: top-dose activity, negative = inhibition, usual class: inhibitors | RECQ1 DNA unwinding, red fluorescence kinetic read | P46063;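 also: plate controls were vehicle for no effect and no enzyme for full effect; nearly all actives have a fitted effect of over 30% in size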
#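 RECQ1T1 50 nM; forked duplex (20 bp + 30-nt ss tails) 200 nM, ATP 2 mM final; pH 8.0, 2 mM MgCl2, 2.5 ug/ml poly(dI-dC); 15 min compound preincubation; discontinuous kinetic read over 2 h at RT.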
# JMJD2E inh: inhibitors of human JMJD2E histone demethylase; JMJD2E catalytic domain, FDH-coupled NADH fluorescence (FDH is formaldehyde dehydrogenase); Potency, µM (doses to about 57.1 µM), without a hit: top-dose activity change, negative = inhibition, most hits filed as inhibitors; actives 1.6% (n = 230,000); AID 2147; active = well fitted inhibition curve with a large enough effect, not every such curve was filed as active; inconclusive = small, poorly fitted or top-dose-only effect, or another doubt; inactive = no such curve, though single readings can be large or run the other way;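 also: 0% = wells with enzyme and -100% = buffer wells without enzyme; nearly all actives have a fitted effect of over 50% in size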
# Target sequence (B2RXH2 1-337 limits assumed): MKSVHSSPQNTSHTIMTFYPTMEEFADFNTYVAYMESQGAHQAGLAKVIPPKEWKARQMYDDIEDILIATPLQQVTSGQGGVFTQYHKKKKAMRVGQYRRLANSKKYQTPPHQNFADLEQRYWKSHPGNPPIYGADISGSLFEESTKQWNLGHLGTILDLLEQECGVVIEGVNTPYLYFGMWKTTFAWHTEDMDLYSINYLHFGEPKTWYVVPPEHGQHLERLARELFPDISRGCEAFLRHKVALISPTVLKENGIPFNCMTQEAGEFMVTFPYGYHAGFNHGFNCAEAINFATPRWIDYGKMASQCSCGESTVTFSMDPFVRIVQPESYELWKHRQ
# RECQ1 conf: confirmation of human RECQ1 helicase inhibitors | Potency, µM (highest dose often 229 µM), for the others: at the top dose activity change, negative = inhibition, most hits filed as inhibitors | RECQ1 helicase DNA unwinding, fluorescence | shares compounds with RECQ1 inh-1 | actives 28% (n = 610) | AID 2708; also: nearly all actives have a fitted effect of over 45% in size
# RECQ1 ADP FP: ADP displacement flagged in RECQ1 inhibitor counter-screen. AID 2711. actives 27% (n = 530). shares compounds with RECQ1 inh-1. ADP fluorescence polarization displacement counterscreen. Potency, µM (highest dose often 228 µM), for inactives: top-dose activity change, negative = inhibition, usual class: inhibitors; also: nearly all actives have a fitted effect of over 45% in size
# RECQ1 inh-2: RECQ1 helicase inhibition confirmed, round 2 | recombinant RECQ1 DNA unwinding, red fluorescence | AID 504841 | shares compounds with RECQ1 inh-1 | actives 15% (n = 1,100) | Potency, µM (highest dose often 119 µM), inactives show top-dose activity, negative = inhibition, usual class: inhibitors; also: nearly all actives have a fitted effect of over 50% in size
# Active calls of the source: *; i = inactive; u = inconclusive; x = no result given; [ ] = another dose, or the depositor's remark. The entries come from a sample that favours hits as a whole. Unless noted, calls follow the shape of the dose curve; as a rule, active = well fitted curve in the direction sought with a large enough effect; inconclusive = small, poorly fitted or top-dose-only effect, or another doubt; inactive = no such curve, though single readings can be large; an effect the other way counts as inactive or inconclusive. Unless noted, % is scaled to controls: 0 for no effect and ±100 for the full control effect; potency is read from the fitted curve at half-maximal effect.
SMILES,BLM helicase inh,L3MBTL1 inh,APE1 inh,KAT2A inh,RECQ1 inh-1,JMJD2E inh,RECQ1 inh-2,others
CC1O[C@@H](OC2C(COC3OC(CO)C(O)[C@H](O)C3O)OC(OC3CC[C@]4(C)C(CC[C@@]5(C)[C@@H]4CC=C4[C@@H]6CC(C)(C)CC[C@]6(CO)C(O)C[C@]45C)C3(C)C)C(O)C2O)C(O)C(O)C1O (some centres undefined),x,-8%,-19%,-3%,x,x,x,
Cc1nc2c(c(=O)[nH]1)CSCC2,0%,x,14%,-4%,-10%,x,x,
CCOc1ccccc1Nc1nnc(SCC(=O)NC(Cc2c[nH]c3ccccc23)C(=O)O)s1 (centres undefined),-11%,-9%,-1%,-20%,0%,-7%,x,RECQ1 conf=-3%;RECQ1 ADP FP=u
O=C(c1cnn2c(C(F)F)cc(-c3ccccc3)nc12)N1CCCCC1c1cccnc1 (centres undefined),-4%,x,-1%,-21%,-8%,u,x,
Cc1n[nH]c(C)c1CCc1nc2c3ccccc3nc(SCC(=O)Nc3ccc(F)cc3)n2n1,-14%,x,x,-9%,x,x,x,
COc1cccc(F)c1C(=O)NC(=O)Nc1ccc2nc(C)oc2c1,-6%,x,u,-8%,35µM*,u,26%,
Cc1cc(N)c2ccccc2[n+]1CCCCCCCCCC[n+]1c(C)cc(N)c2ccccc21,-27%,x,u,-7%,u,u,x,RECQ1 conf=u;RECQ1 ADP FP=22µM*
CC(C)CC(=O)Nc1ccc(-c2cn3cccnc3n2)cc1,0%,x,29%,u,x,x,x,
O=C(CSc1c2c(nc3ccccc13)CCCC2)NCc1ccco1,-1%,x,8%,-3%,14µM*,u,-1%,RECQ1 conf=-7%[114 µM];RECQ1 ADP FP=u
O=C(CSc1nnnn1-c1ccc(F)cc1)c1ccc(O)c(O)c1,-1%,x,6%,-6%,5µM*,28µM*,u,RECQ1 conf=-10%[114 µM];RECQ1 ADP FP=5%[91.9 µM]
NC(Cc1c[nH]c2ccccc12)C(=O)NCC(=O)O (centres undefined),1%,x,-8%,x,0%,-7%,x,
CCOC(=O)NC(=O)COC(=O)c1ccc(O)cc1,1%,19%,1%,-8%,5%,-3%,x,
O=C1C(=O)C(c2cc(O)c(O)c(O)c2)Oc2cc(O)cc(O)c21 (centres undefined),x,x,x,x,x,x,x,RECQ1 conf=1µM*
C=C(C)C(O)/C=C/c1ccc(OC)cc1 (centres undefined),-10%[12.4 µM],x,u,x,-2%[11.5 µM],x,x,
COc1ccc2[nH]cc(CCNc3ncnc4ccc(-c5ccoc5)cc34)c2c1,-1%,x,-4%,-16%,u,x,u,
CCOC(=O)Cn1c(=O)cc(C(F)(F)C(F)(F)F)c2c(C)nn(CC)c21,-5%,x,x,-9%,x,x,x,
CN1/C(=C\C(=O)COC(=O)CNC(=O)c2ccc3ccccc3c2)C(C)(C)c2ccccc21,-7%,-14%,6%,-9%,35µM*,u,56µM*,
Cc1nc2ccc(N=NC3=C(O)CCCC3=O)cc2s1,-8%,-8%,-5%,-12%,1µM*,-2%,x,RECQ1 conf=22%[114 µM];RECQ1 ADP FP=-7%[91.9 µM]
O=C(O)CCSc1nnc(COc2cccc3ccccc23)n1-c1cccc(Cl)c1,-1%,-1%,3%,-6%,-5%,-9%,x,RECQ1 conf=17%;RECQ1 ADP FP=-13%
Cc1ccccc1CSc1nnc(NC(=O)Cc2cccs2)s1,-21%,u,u,-3%,40µM*,3%,-29%,
COc1ccc(C2=Nn3c(nnc3-c3cc(OC)cc(OC)c3)SC2)cc1,-9%,x,-2%,x,-6%,x,x,
Cc1cccc(C)c1NC(=O)c1cccc2c1C(=O)N(C1CCCCC1)C2,-10%,x,-8%,-7%,x,x,x,
COc1cc(C2Oc3ccccc3C=C2[N+](=O)[O-])cc(OC)c1OC (centres undefined),0%,x,-4%,-11%,-25%,u,x,
O=C(/C=C/c1ccc2c(c1)OCO2)Nc1nc(-c2ccccc2)cs1,-11%,3%,9%,-26%,1.4µM*,u,u,RECQ1 conf=-3%[114 µM];RECQ1 ADP FP=6%[91.9 µM]
O=C(Nc1ccc2nc3ccccc3nc2c1)c1ccc(Br)cc1,-12%,10%,9%,-3%,-17%,0%,x,
SMILES,BLM helicase inh,L3MBTL1 inh,APE1 inh,KAT2A inh,RECQ1 inh-1,JMJD2E inh,RECQ1 inh-2,others
Cn1c(CO)cnc1S(=O)(=O)Cc1ccc(Cl)cc1,0%,3%,12%,-9%,u,4%,-10%,
COc1ccc(NC(=O)C23CCC(C)(C(=O)O2)C3(C)C)cc1 (centres undefined),-2%,x,-4%,-13%,i,7%,x,
CCc1nc2ccccc2c(=O)n1NC(=O)c1c(O)c2cccc3c2n(c1=O)CCC3,-3%,x,5%,x,5%,12%,x,
O=C(O)[C@H](O)[C@@H](O)[C@H](O[C@@H]1O[C@H](CO)[C@H](O)[C@H](O)[C@H]1O)[C@H](O)CO,x,x,1%[21 µM],x,x,x,x,
C[C@@H]1OC(O[C@H]2[C@H](Oc3cc(O)c4c(=O)c(O)c(-c5ccc(O)cc5)oc4c3)O[C@H](CO)[C@@H](O)[C@@H]2O)[C@H](O)[C@H](O)[C@H]1O (some centres undefined),-7%,x,-9%,-10%,-9%,x,x,
O=C1N[C@@H]2[C@H](CCCCC(=O)Oc3ccc([N+](=O)[O-])cc3)SC[C@H]2N1,-3%,x,-2%,26%,-7%,x,x,
NS(=O)(=O)c1ccc(CCNC(=O)CNCCc2ccc(C(F)(F)F)cc2)cc1,0%,x,1%,-7%,x,x,x,
CC(=O)c1sc2nc(-c3ccco3)ccc2c1N,u,-22%,3.2µM*,u,3.5µM*,u,-21%,
O=C(c1ccccc1)N1CCN(Cc2ccccc2Br)CC1,0%,-2%,-4%,-4%,0%,u,x,
Cc1cc(=O)c2c(O)c(O)ccc2o1,-3%,18µM*,u,26%,35µM*,u,-9%,
O=[N+]([O-])c1cc(Cl)c(O)c2ncccc12,-4%,x,u,-11%,-1%,u,x,
